From PubChem BioAssay (EPA / NIEHS) come the findings set out here.

Active and inactive are the calls of the source. The calls were made as follows: active = hit-call score of the fitted dose curve at least 0.9, where 1 is the maximum; inactive = score below 0.9.

Read-out in test [1]: Vascular endothelial growth factor receptor 2 (Homo sapiens) (UniProt P35968)
The test is described as follows: BSK_4H_VEGFRII: BioMAP Diversity Plus: 4H Assay for Vascular endothelial growth factor receptor 2 (VEGFR2) Biomarker Activity (AID 2283031).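 As to AC50: cell-surface VEGFR2 protein level quantified by ELISA.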 The conditions noted are these: primary human endothelial cells (HUVEC); actives raise or lower the signal. In short, it runs like this:
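Primary human umbilical vein endothelial cells in the BioMAP 4H system were dosed with test chemical, and 24 h later VEGFRII was measured by ELISA. Activity was fitted bidirectionally against DMSO as negative control and baseline.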

Read-out in test [2]: Human Leukocyte Antigen - DR isotype (HLADR), HLA-DRA (gene 3122)
The test is described as follows: BSK_BE3C_HLADR: BioMAP Diversity Plus: BE3C Assay for Human Leukocyte Antigen - DR isotype (HLADR) Biomarker Activity (AID 2283032). Particulars: primary human bronchial epithelial cells; actives raise or lower the signal. The method, boiled down: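 Chemicals are dosed onto BE3C bronchial epithelial cultures of human origin and left 24 h. HLA-DR is then measured by ELISA, and the endpoint is fitted in both directions using DMSO as the activity baseline.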

Read-out in test [3]: Vascular cell adhesion molecule 1 (VCAM1), VCAM1 (gene 7412)
As to the kind of experiment: BSK_4H_VCAM1: BioMAP Diversity Plus: 4H Assay for Vascular cell adhesion molecule 1 (VCAM1) Biomarker Activity (AID 2283033).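 As to outcome: cell-surface VCAM-1 protein measured by ELISA.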 Particulars: primary human endothelial cells (HUVEC); actives raise or lower the signal. The method, boiled down: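 Chemicals are added to primary human umbilical vein endothelial cells. After 24 h, VCAM-1 levels are measured by ELISA. Values come from bidirectional fitting referenced to DMSO.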

Read-out in test [4]: Interferon-gamma inducible Protein 10 (IP10), CXCL10 (gene 3627)
As to the kind of experiment: BSK_BE3C_IP10: BioMAP Diversity Plus: BE3C Assay for Interferon-gamma inducible Protein 10 (IP10) Biomarker Activity (AID 2283034). The conditions noted are these: primary human bronchial epithelial cells; actives raise or lower the signal. The method, boiled down:
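IP-10 quantified by ELISA serves as the endpoint. Cells: primary human bronchial epithelium, read 24 h after compound addition. Activity is derived by bidirectional fitting with DMSO as negative control.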

Read-out in test [5]: Monokine induced gamma interferon (MIG), CXCL9 (gene 4283)
The test is described as follows: BSK_BE3C_MIG: BioMAP Diversity Plus: BE3C Assay for Monokine induced gamma interferon (MIG) Biomarker Activity (AID 2283035).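 Also: MIG protein measured by ELISA in BE3C cultures after 24 h of dosing.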 The conditions noted are these: primary human bronchial epithelial cells; actives raise or lower the signal. The method, boiled down:
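ELISA quantified MIG after 24 h exposure of primary bronchial epithelial cultures, analysed in both directions relative to DMSO. Cytotoxicity tracked in parallel cultures by sulforhodamine B staining.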

Read-out in test [6]: Transforming growth factor beta 1 (TGFb1), TGFB1 (gene 7040)
As to the kind of experiment: BSK_BE3C_TGFb1: BioMAP Diversity Plus: BE3C Assay for Transforming growth factor beta 1 (TGFb1) Biomarker Activity (AID 2283036;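 also: TGF-b1 protein level measured by ELISA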). Particulars: primary human bronchial epithelial cells; actives raise or lower the signal. The method, boiled down:
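Bronchial epithelial primary cells are treated with test chemical, then TGF-b1 is quantified by ELISA after 24 hours. Values derive from bidirectional fitting against DMSO, with cytotoxicity checked by SRB staining in parallel cultures.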

Read-out in test [7]: Plasminogen activator inhibitor-1 (PAI1), SERPINE1 (gene 5054)
As to the kind of experiment: BSK_BE3C_PAI1: BioMAP Diversity Plus: BE3C Assay for Plasminogen activator inhibitor-1 (PAI1) Biomarker Activity (AID 2283037). Particulars: primary human bronchial epithelial cells; actives raise or lower the signal. In short, it runs like this:
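Values derive from bidirectional fitting against DMSO baseline of PAI-1 levels, measured by ELISA in human bronchial epithelial cells 24 h after compound addition.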

Read-out in test [8]: urokinase plasminogen activator (uPA), PLAU (gene 5328)
The test is described as follows: BSK_BE3C_uPA: BioMAP Diversity Plus: BE3C Assay for urokinase plasminogen activator (uPA) Biomarker Activity (AID 2283038).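 Also: uPA protein level quantified by ELISA in cell cultures; uPA read one day after compound addition.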 The conditions noted are these: primary human bronchial epithelial cells; actives raise or lower the signal. In short, it runs like this:
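Human primary bronchial epithelial cells were exposed to chemical for 24 h, then uPA levels were measured by ELISA. Responses were fitted bidirectionally against DMSO as negative control and baseline. Parallel SRB staining of total protein gauged overt cytotoxicity.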

Read-out in test [9]: Urokinase-type plasminogen activator receptor (uPAR), PLAUR (gene 5329)
The test is described as follows: BSK_BE3C_uPAR: BioMAP Diversity Plus: BE3C Assay for Urokinase-type plasminogen activator receptor (uPAR) Biomarker Activity (AID 2283039).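 Also: cells exposed to compound for one day before measurement.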 The conditions noted are these: primary human bronchial epithelial cells; actives raise or lower the signal. In short, it runs like this: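 Steps: dose human primary bronchial epithelial cells, incubate 24 h, measure uPAR by ELISA, then fit gain- or loss-of-signal response bidirectionally relative to DMSO.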

Read-out in test [10]: Interleukin-6 (IL6), IL6 (gene 3569)
The test is described as follows: BSK_CASM3C_IL6: BioMAP Diversity Plus: CASM3C Assay for Interleukin-6 (IL6) Biomarker Activity for (AID 2283040). The conditions noted are these: primary human coronary artery smooth muscle cells; actives raise or lower the signal.

Read-out in test [11]: Tissue plasminogen activator (tPA), PLAT (gene 5327)
As to the kind of experiment: BSK_BE3C_tPA: BioMAP Diversity Plus: BE3C Assay for Tissue plasminogen activator (tPA) Biomarker Activity (AID 2283041).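 As to outcome: tPA level quantified by ELISA one day after compound addition.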 Particulars: primary human bronchial epithelial cells; actives raise or lower the signal. The method, boiled down:
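Gain- or loss-of-signal in tPA, measured by ELISA, derived by bidirectional fitting against DMSO. Cells: human primary bronchial epithelial; read at 24 h after chemical dosing.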

Read-out in test [12]: Interleukin-8 (IL8), CXCL8 (gene 3576)
As to the kind of experiment: BSK_CASM3C_IL8: BioMAP Diversity Plus: CASM3C Assay for Interleukin-8 (IL8) Biomarker Activity (AID 2283042).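 Also: IL-8 protein level quantified by ELISA.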 Particulars: primary human coronary artery smooth muscle cells; actives raise or lower the signal.

Read-out in test [13]: Human Leukocyte Antigen - DR isotype (HLADR), HLA-DRA (gene 3122)
As to the kind of experiment: BSK_CASM3C_HLADR: BioMAP Diversity Plus: CASM3C Assay for Human Leukocyte Antigen - DR isotype (HLADR) Biomarker Activity (AID 2283043).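 Also: cell-surface HLA-DR protein level quantified by ELISA.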 Particulars: primary human coronary artery smooth muscle cells; actives raise or lower the signal.

Read-out in test [14]: Macrophage colony-stimulating factor (MCSF), CSF1 (gene 1435)
As to the kind of experiment: BSK_CASM3C_MCSF: BioMAP Diversity Plus: CASM3C Assay for Macrophage colony-stimulating factor (MCSF) Biomarker Activity (AID 2283044).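 Also: M-CSF protein amount quantified by ELISA after 24 h exposure.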 Particulars: primary human coronary artery smooth muscle cells; actives raise or lower the signal.

Read-out in test [15]: Low-density lipoprotein receptor (LDLR), LDLR (gene 3949)
The test is described as follows: BSK_CASM3C_LDLR: BioMAP Diversity Plus: CASM3C Assay for Low-density lipoprotein receptor (LDLR) Biomarker Activity (AID 2283045).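 Also: LDLR protein level on the cell surface quantified by ELISA.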 The conditions noted are these: primary human coronary artery smooth muscle cells; actives raise or lower the signal.

Read-out in test [16]: Monocyte Chemoattractant Protein-1 (MCP1), CCL2 (gene 6347)
The test is described as follows: BSK_CASM3C_MCP1: BioMAP Diversity Plus: CASM3C Assay for Monocyte Chemoattractant Protein-1 (MCP1) Biomarker Activity (AID 2283046).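 Also: MCP-1 level quantified by ELISA 24 h after dosing.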 The conditions noted are these: primary human coronary artery smooth muscle cells; actives raise or lower the signal.

A short description of test [17]: BSK_CASM3C_Proliferation: Cell Proliferation Assessment in the BioMAP Diversity Plus: CASM3C Assay (AID 2283047).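 Also: sulforhodamine B total protein stain as relative cell number at 560 nm; sub-confluent cells exposed 48 h before staining; fitted both ways against DMSO so gain or loss of cell number.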 Particulars: primary human coronary artery smooth muscle cells.
Read-out in test [18]: Monokine induced gamma interferon (MIG), CXCL9 (gene 4283)
The test is described as follows: BSK_CASM3C_MIG: BioMAP Diversity Plus: CASM3C Assay for Monokine induced gamma interferon (MIG) Biomarker Activity (AID 2283048). Particulars: primary human coronary artery smooth muscle cells; actives raise or lower the signal.

Read-out in test [19]: serum amyloid A (SAA), SAA1 (gene 6288)
The test is described as follows: BSK_CASM3C_SAA: BioMAP Diversity Plus: CASM3C Assay for serum amyloid A (SAA) Biomarker Activity (AID 2283049).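 Also: SAA protein level quantified by ELISA.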 Particulars: primary human coronary artery smooth muscle cells; actives raise or lower the signal.

Test [20] can be described thus: BSK_CASM3C_SRB: Viability Assessment in the BioMAP Diversity Plus: CASM3C Assay (AID 2283050).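 Also: total protein by SRB staining as cytotoxicity measure in parallel cultures.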 Particulars: primary human coronary artery smooth muscle cells.

Turning to `CCCCCCCCCCCCCCCC`, the result in [1], in test [2], in test [3], in test [4], in test [5] and in test [6] was inactive. Further, the outcome in test [7], in test [8], in test [9], in test [10], in test [11] and in test [12] was inactive. Also, the result in test [13], in [14], in test [15], in [16], in test [17] and in [18] was inactive. Further, the result in test [19] and in test [20] was inactive.
Regarding `CCOc1ccc2c(c1)C(C)=CC(C)(C)N2`, the result in [1], in [2], in [3], in test [4], in test [5] and in test [6] was inactive. Moreover, the result in test [7], in test [8], in test [9], in [10], in [11] and in test [12] was inactive. Also, the result in [13], in test [14], in [15], in test [16], in test [17] and in test [18] was inactive. Besides, the outcome in test [19] and in [20] was inactive.
As usually defined, the AC50 is the concentration giving half of the maximal activity seen. `CC=Cc1ccc(O)c(OC)c1`: the outcome in [1], in [2], in test [4], in test [5], in [6] and in test [7] was inactive. In addition, the result in test [8], in test [9], in [10], in [11], in test [12] and in test [13] was inactive. In addition, the result in test [14], in test [15], in test [16], in test [17], in test [18] and in [19] was inactive. Also, the outcome in test [20] was inactive. The concentration at half-maximal activity (AC50) in [3] is 7.6 µM (active).
In the case of `CCOC(=O)CCC(=O)OCC`, the result in test [1], in test [2], in [3], in test [4], in test [5] and in [6] was inactive. Moreover, the result in test [7], in test [8], in [9], in test [10], in [11] and in test [12] was inactive. For the same compound, the outcome in [13], in test [14], in test [15], in test [16], in [17] and in test [18] was inactive. Besides, the outcome in [19] and in test [20] was inactive.
With `CC(C)(C)c1cc(O)c(C(C)(C)C)cc1O`, the AC50 is 1.02 µM (active) in [1], 6.44 µM (active) in [3] and 15.7 µM (active) in [11]. The result in test [2], in [4], in test [5], in [6], in test [7] and in [8] was inactive. The outcome in test [9], in [10], in test [12], in test [13], in test [14] and in test [15] was inactive. The outcome in [16], in test [17], in test [18], in [19] and in test [20] was inactive.
Take `O=C(N[C@@H](Cc1ccccc1)[C@@H](O)C(=O)N1C[C@@H](O)[C@@H](O)C1)c1cc2cc(Cl)ccc2[nH]1`: the result in [1], in test [2], in test [3], in test [4], in test [5] and in test [6] was inactive. Also, the outcome in test [7], in test [8], in [9], in test [10], in [11] and in test [12] was inactive. For the same compound, the result in test [13], in test [14], in test [15], in test [16], in [17] and in test [18] was inactive. The result in [19] and in test [20] was inactive.
